# ALR H2O2 inh: human ALR oxidase inhibition via reduced H2O2; P55789; purified ALR, DTT oxidation, H2O2 HRP-luminol luminescence; inhibition, % (test concentration not listed); 290,000 tested, 3.8% active; AID 485317;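 active = mean replicate inhibition above about 79%, with every replicate also reaching it, limit read from the data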
# Target sequence (P55789 whole entry, looked up): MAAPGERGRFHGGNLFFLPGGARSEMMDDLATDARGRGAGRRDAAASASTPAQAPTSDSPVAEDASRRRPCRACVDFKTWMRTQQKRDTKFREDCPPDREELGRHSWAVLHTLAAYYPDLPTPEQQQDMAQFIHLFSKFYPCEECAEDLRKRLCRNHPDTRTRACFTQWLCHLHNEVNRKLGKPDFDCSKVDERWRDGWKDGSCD
# Casp6 inh: blocks human caspase-6 cleavage activity; purified caspase-6, Z-VEID-R110 cleavage fluorescence; 350,000 tested, 0.53% active; inhibition, % at 12.5 µM;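 active = mean inhibition across replicates at least about 35%, with every replicate also reaching that limit, limit read from the data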;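 note: 0% = median of neutral control wells and 100% = no fluorescence left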
# Target sequence (P55212 24-179 limits assumed): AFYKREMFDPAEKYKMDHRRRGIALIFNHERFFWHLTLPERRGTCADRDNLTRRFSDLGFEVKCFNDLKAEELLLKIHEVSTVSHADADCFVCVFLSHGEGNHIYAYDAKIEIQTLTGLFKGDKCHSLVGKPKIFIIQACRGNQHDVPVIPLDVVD
# Target sequence (P55212 194-293 limits assumed): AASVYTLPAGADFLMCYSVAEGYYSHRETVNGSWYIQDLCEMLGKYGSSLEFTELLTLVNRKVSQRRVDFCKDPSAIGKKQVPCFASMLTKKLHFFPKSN
# F508del corr: correctors of CFTR F508del function in bronchial epithelial cells; CFBE cells, YFP halide quenching; stimulated with forskolin plus potentiator P3; % fluorescence drop versus neutral controls; activity (quench increase), % at 7.58 µM; AID 720511; 350,000 tested, 0.36% active;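 active = mean added fluorescence quench of at least 8% versus neutral control, with both replicates also reaching 8%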;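 note: cells transiently co-express mutant CFTR-F508del with the halide-sensitive YFP; corrector assay measuring rescue of mutant channel to the surface after 24 h compound exposure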
# NSD2 inh: NSD2 (human) methyltransferase inhibition; inhibition, % at 12.5 µM; 310,000 tested, 0.54% active; NSD2 peptide methylation, AlphaScreen, 120 min; O96028; in the data active = inhibition above about 50%
# PglD DTNB: blocks C. jejuni PglD acetyltransferase activity | purified PglD enzyme, DTNB colorimetric CoA detection | inhibition, % at 12.5 µM | 360,000 tested, 0.098% active | AID 602405; in the data active = inhibition above about 16%, passing the limit was not always enough
# HIV Env fusion: inhibitors of HIV Env-mediated cell fusion | HeLa-JRFL Env/CEM21 cell fusion, luciferase | inhibition, % at 12.3 µM | AID 651610 | 360,000 tested, 1.1% active;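 active = mean replicate inhibition score of at least 50 and every replicate individually at or above 50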;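 note: 0% = plate neutral controls and 100% = maraviroc near 300 nM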
# * hit, by the source's call; x = no result given; [ ] = another dose, or the depositor's remark. This is a sample that favours compounds with a hit; in the whole collection about 4.1% have one here.
SMILES,ALR H2O2 inh,Casp6 inh,F508del corr,NSD2 inh,PglD DTNB,HIV Env fusion
Cc1ccc(-c2nsc(SCC(=O)NCC3CCCO3)n2)cc1 (stereo unspecified),57,3,-1,-8,x,11
C[C@@H]1CN([C@H](C)CO)S(=O)(=O)c2ccc(C#Cc3ccc(F)cc3)cc2O[C@H]1CN(C)C(=O)NC1CCCCC1,x,7,7,x,-1,39[16.7 µM]
CN(CCO)c1ccc(C(C(=O)c2ccccc2)c2ccc(N(C)CCO)cc2)cc1,91*,x,-2,x,-2,-11
COc1ccc(-c2nsc(SCC(=O)NCC3CCCO3)n2)cc1 (stereo unspecified),95*,-1,-3,-4,x,-5
CCOC(=O)C1CCN(C(=O)Cc2c(F)cccc2Cl)CC1,0,3,-1,0,x,x
Cc1noc(C)c1NC(=O)N(C)C[C@@H]1Oc2ncc(C3=CCCCC3)cc2C(=O)N([C@@H](C)CO)C[C@@H]1C,x,x,0,x,x,x
CCCC(=O)Nc1ccc2c(c1)C(=O)N(C)[C@@H]1CC[C@@H](CC(=O)NCC(F)(F)F)O[C@H]1CO2,x,x,-5,x,1,3[16.7 µM]
CO[C@H]1CN(C)C(=O)c2cc(NC(=O)C3CC3)ccc2OC[C@H](C)N(C(=O)CN2CCOCC2)C[C@H]1C,x,x,0,x,-3,5[16.7 µM]
CCN(CC)S(=O)(=O)c1ccc(NC(=O)c2ccc(CN3CCOCC3)cc2)cc1,x,x,x,x,5,64*
O=C1CN(S(=O)(=O)Cc2ccccc2)C[C@@H]2[C@@H](c3ccc(C#Cc4cccc(F)c4)cc3)[C@H](CO)N12,x,0,8.1*,x,x,x
CCCCN1C(=O)/C(=C2\SC(N3CCCCC3)=NC2=O)c2ccccc21,-3,x,x,13,-7,-96
Cc1ccc(NC(=O)CSc2nnc(-c3cccnc3)s2)cc1,-1,x,x,-6,-4,-16
O=C(Nc1ccc2nc3n(c(=O)c2c1)CCCCC3)c1cc([N+](=O)[O-])ccc1F,5,7,-2,x,-3,-3
CC(C)c1ccc(NC2CCCN(C(=O)c3cnn(C(C)C)c3)C2)cc1 (stereo unspecified),x,1,-2,0,-2,-16
COC(=O)c1cn(CCNC(=O)Nc2ccccc2)nn1,x,1,-4,x,x,10[16.7 µM]
O=[N+]([O-])c1cc(-c2n(-c3ccccn3)c3ccccc3[n+]2-c2ccccn2)ccc1Cl,-7,-4,1,0,-2,64*
COC(=O)c1ccc2c(=O)n(CCN3CCOCC3)c(SCC(=O)Nc3ccc(C)cc3)nc2c1,99*,1,-1,-3,2,21
COc1ccc(-c2nc(CS(=O)(=O)CC(=O)NCc3cccc(F)c3)c(C)o2)cc1,97*,-2,-1,x,0,9
c1ccc(CCNc2nc(-c3ccccn3)nc3ccccc23)cc1,7,-2,13*,x,4,25
COCC#Cc1cnc2c(c1)C(=O)N([C@@H](C)CO)C[C@@H](C)[C@@H](CN(C)C(=O)Nc1cc(F)ccc1F)O2,x,x,0,x,x,x
Cn1nnnc1SCC(=O)Nc1ccccc1[N+](=O)[O-],x,x,x,-1,-4,x
CCCN1C(=O)/C(=C/C=C2\N(CC)c3ccccc3C2(C)C)SC1=S,-2,x,x,x,7,5
C[C@@H]1CCCCO[C@@H](CN(C)Cc2ccc(C(F)(F)F)cc2)[C@H](C)CN([C@@H](C)CO)C(=O)c2cc(NC(=O)c3ccccc3)ccc2O1,x,-2,1,x,-1,56*[16.7 µM]
COc1ccc(C(=O)Nc2ccc3[nH]ccc3c2)cc1,-8,-1,0,3,x,-53
c1ccc(N2CCOCCOCCOCCOCC2)cc1,99*,-1,-2,0,x,-31
SMILES,ALR H2O2 inh,Casp6 inh,F508del corr,NSD2 inh,PglD DTNB,HIV Env fusion
Cc1cc(NS(=O)(=O)c2ccc(NC(=O)c3oc4ccccc4c3C)cc2)no1,98*,x,x,-5,10,57*
CN(c1ccccc1)c1ccc(/C=C(\CCC(=O)O)c2nc3ccccc3s2)cc1[N+](=O)[O-],5,38*,x,23,x,-14
Cc1ccc(NC(=O)c2nc[nH]c2C(=O)Nc2ccccc2F)cc1,x,-1,3,x,-4,-12
C/C(=N\NC(=O)c1cc(O)ccc1O)c1cccc(NC(=O)c2ccc(Cl)cc2)c1,64,53*,2,8,-1,-20
CCn1c(SCC(=O)Nc2cc(OC)ccc2OC)nc2c(c1=O)SCC2,-10,1,1,7,4,10
O=C(O)c1ccc(-c2ccc(/C=c3/sc4nc5ccccc5n4c3=O)o2)cc1Cl,8,58*,-1,x,x,-1
COC(=O)CCC[C@H]1CC2(C[C@H](CCCO[Si](C)(C)C(C)(C)C)N1C(=O)OC(C)(C)C)OCCO2,-8,1,-4,x,-1,74*
C=CCN1C(=O)/C(=C\c2ccc(Cl)cc2)N=C1SCC(=O)NC1CCCCC1,2,x,x,x,4,x
NCC(O)CN(c1ccccc1)c1ccccc1 (stereo unspecified),99*,0,1,-3,x,2
COc1ccc2c3c([nH]c2c1)[C@@H](CO)N(C(=O)Nc1cccc(F)c1)CC31CN(CC2CCOCC2)C1,x,4,-2,x,x,10[16.7 µM]
N#C[C@@H]1[C@H](c2ccccc2-c2cccc(F)c2)[C@H](CO)N1C(=O)C1CCCC1,x,1,3,x,x,x
CN1CCN(CCCN2c3ccccc3Sc3ccc(S(=O)(=O)N(C)C)cc32)CC1,96*,-1,-1,x,0,11
CCCN1C[C@@H](C)[C@@H](OC)CN(C)C(=O)c2cc(NC(=O)C3CC3)ccc2OC[C@H]1C,x,-3,0,x,0,x
O=C(CSC1=NNC(c2ccccn2)S1)Nc1ccccc1 (stereo unspecified),57,0,11*,-3,-4,31
COc1cc(NC(=O)CN2C(=O)C(c3ccccc3)=NC2(C)C)cc(OC)c1,97*,1,-4,x,0,-3
COC(=O)N(C)C[C@H]1OCc2cn(nn2)CCCC(=O)N([C@@H](C)CO)C[C@H]1C,x,x,3,x,x,x
C[C@H]1CCCCO[C@@H](CN(C)Cc2ccncc2)[C@@H](C)CN([C@@H](C)CO)C(=O)c2cc(NC(=O)Nc3ccccc3)ccc2O1,x,0,1,x,-2,58*[16.7 µM]
O=c1[nH]c2c(cnn2-c2ccc(Cl)cc2)c(=O)n1-c1cccc(Cl)c1,36,-1,1,1,x,62*
Cc1ccc(S(=O)(=O)c2nc(-c3ccccc3Br)oc2N(C)C)cc1,x,1,-1,-3,-3,-16
